Our source for the cell proliferation values is the supplement of paper PMC13172266.

Assay in all cases: cell proliferation relative to vehicle (% of vehicle); higher = less growth inhibition
Holding throughout (conditions): 72 h

In test [1] the test system is U2932 TK216-resistant clone 2. The method, boiled down: (§1)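 Growth medium with 10% FBS at 37°C and 5% CO2 was used to culture U2932, an ABC-DLBCL line, in parental form and as two clones rendered resistant to an ETS-targeting agent by repeated exposure over almost a year. These cells received compounds from a 348-member targeted inhibitor library at 500 nM or 50 nM for 72 h, followed by 4 h of MTT, a 25% SDS stop and an absorbance read on a Cytation 3. The percentage of proliferating cells is reported relative to DMSO vehicle.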

Test [2] concerns U2932 TK216-resistant clone 3. The method, boiled down:
as §1

Test [3] has as its system U2932 parental. The method, boiled down: as §1

Structures can show the parent of a compound that is named as a salt.

Regarding `O=c1[nH]nc(Sc2ncc([N+](=O)[O-])s2)n1-c1ccc2c(c1)OCCO2`, the cell proliferation is 98.1 in test [1] (50 nM); 94.6 in test [1] (500 nM); 102 in test [2] (50 nM); 97.9 in test [2] (500 nM); 100 in test [3] (50 nM); 99.3 in test [3] (500 nM).
As for `COc1cc(Nc2ncc(F)c(Nc3ccc4c(n3)NC(=O)C(C)(C)O4)n2)cc(OC)c1OC` [R406 (free base)], the cell proliferation in test [1] (50 nM) turned out to be 98; in test [1] (500 nM), 87.2; in test [2] (50 nM), 103; in test [2] (500 nM), 98.3; in test [3] (50 nM), 94.8; in test [3] (500 nM), 92.8.
As for `OCCn1cc(-c2cnc3nnn(Cc4ccc5ncccc5c4)c3n2)cn1`, the cell proliferation came out at 111 in test [1] (50 nM); 107 in test [1] (500 nM); 105 in test [2] (50 nM); 107 in test [2] (500 nM); 99.4 in test [3] (50 nM); 104 in test [3] (500 nM).
As to `COC(=O)Nc1ccc(-c2nc(N3CCOCC3)c3cnn(C4CCN(C(=O)OC)CC4)c3n2)cc1`, the cell proliferation in test [1] (50 nM) worked out at 107; in test [1] (500 nM), 55.1; in test [2] (50 nM), 101; in test [2] (500 nM), 56.4; in test [3] (50 nM), 101; in test [3] (500 nM) it was 46.9.
Regarding `Oc1cccc(-c2nc(N3CCOCC3)c3oc4ncccc4c3n2)c1`, the cell proliferation in test [1] (50 nM) came to 97.4; in test [1] (500 nM), 45.4; in test [2] (50 nM) it was 94.2; in test [2] (500 nM) it was 46.3; in test [3] (50 nM), 92.1; in test [3] (500 nM), 48.
With `Nc1nc(N)c2nc(-c3cccc(O)c3)c(-c3cccc(O)c3)nc2n1`, the cell proliferation stood at 103 in test [1] (50 nM); 100 in test [1] (500 nM); 110 in test [2] (50 nM); 96.6 in test [2] (500 nM); 99 in test [3] (50 nM); 99.2 in test [3] (500 nM).
As to `CCNC(=O)c1noc(-c2cc(C(C)C)c(O)cc2O)c1-c1ccc(CN2CCOCC2)cc1`, the cell proliferation in test [1] (50 nM) was found to be 4.68; in test [1] (500 nM), 4.69; in test [2] (50 nM) it was 21.4; in test [2] (500 nM) it was 21.1; in test [3] (50 nM), 3.32; in test [3] (500 nM) it was 3.9.
Regarding `CC[C@H](NC(=O)[C@H](C)NC)C(=O)N1C[C@@H](O)C[C@H]1Cc1c(-c2[nH]c3cc(F)ccc3c2C[C@@H]2C[C@H](O)CN2C(=O)[C@H](CC)NC(=O)[C@H](C)NC)[nH]c2cc(F)ccc12` [Birinapant], the cell proliferation in test [1] (50 nM) stood at 102; in test [1] (500 nM), 100; in test [2] (50 nM), 99.4; in test [2] (500 nM) it was 90.9; in test [3] (50 nM), 103; in test [3] (500 nM), 101.
Turning to `N=C1NC(=O)/C(=C/c2ccc(O)cc2)S1` [Mirin], the cell proliferation is 103 in test [1] (50 nM); 94.6 in test [1] (500 nM); 107 in test [2] (50 nM); 102 in test [2] (500 nM); 90.9 in test [3] (50 nM); 97.3 in test [3] (500 nM).
With `O=c1sn(-c2cccc3ccccc23)c(=O)n1Cc1ccccc1` [Tideglusib], the cell proliferation in test [1] (50 nM) worked out at 94; in test [1] (500 nM), 106; in test [2] (50 nM) it was 103; in test [2] (500 nM), 101; in test [3] (50 nM) it was 89.3; in test [3] (500 nM), 93.1.
`CCCC(CCC)C(=O)O` [Valproic acid sodium salt (Sodium valproate)]: the cell proliferation in test [1] (50 nM) came to 98.2; in test [1] (500 nM) it was 101; in test [2] (50 nM) it was 103; in test [2] (500 nM), 94.2; in test [3] (50 nM) it was 106; in test [3] (500 nM) it was 97.6.
In the case of `CN1C(=O)C(Cc2c[nH]c3ccccc23)NC1=S` (centres undefined) [Necrostatin-1], the cell proliferation was found to be 103 in test [1] (50 nM); 93.1 in test [1] (500 nM); 95.6 in test [2] (50 nM); 102 in test [2] (500 nM); 95 in test [3] (50 nM); 94.8 in test [3] (500 nM).
For the compound `COC1=CC(c2cc3ccccc3[nH]2)=N/C1=C\c1[nH]c(C)cc1C` [Obatoclax Mesylate (GX15-070)], the cell proliferation in test [1] (50 nM) worked out at 94.8; in test [1] (500 nM), 1.6; in test [2] (50 nM), 102; in test [2] (500 nM) it was 8.59; in test [3] (50 nM), 75.2; in test [3] (500 nM), 2.95.
On to `Cc1cnc(Nc2ccc(N3CCN(C)CC3)cc2)nc1Nc1cccc(S(=O)(=O)NC(C)(C)C)c1`, for which the cell proliferation amounted to 95.6 in test [1] (50 nM); 70.3 in test [1] (500 nM); 90 in test [2] (50 nM); 65.2 in test [2] (500 nM); 89.4 in test [3] (50 nM); 79.5 in test [3] (500 nM).
As to `O=C(CCCCCCNC(=O)c1cnc(N(c2ccccc2)c2ccccc2)nc1)NO` [Rocilinostat (ACY-1215)], the cell proliferation in test [1] (50 nM) turned out to be 104; in test [1] (500 nM), 104; in test [2] (50 nM), 110; in test [2] (500 nM) it was 96.5; in test [3] (50 nM), 98.5; in test [3] (500 nM), 92.2.
Regarding `C[C@@H](O[C@H]1OCCN(Cc2n[nH]c(=O)[nH]2)[C@H]1c1ccc(F)cc1)c1cc(C(F)(F)F)cc(C(F)(F)F)c1` [Aprepitant], the cell proliferation in test [1] (50 nM) is 109; in test [1] (500 nM), 106; in test [2] (50 nM), 101; in test [2] (500 nM), 97.4; in test [3] (50 nM) it was 108; in test [3] (500 nM) it was 98.5.
For the compound `COc1ccc(C2=N[C@H](c3ccc(Cl)cc3)[C@H](c3ccc(Cl)cc3)N2C(=O)N2CCNC(=O)C2)c(OC(C)C)c1` [Nutlin-3b], the cell proliferation in test [1] (50 nM) is 105; in test [1] (500 nM), 96.6; in test [2] (50 nM), 100; in test [2] (500 nM) it was 107; in test [3] (50 nM), 102; in test [3] (500 nM) it was 99.6.
For `CNC(=O)c1cc(Oc2ccc(NC(=O)Nc3ccc(Cl)c(C(F)(F)F)c3)cc2)ccn1` [Sorafenib], the cell proliferation was determined as 114 in test [1] (50 nM); 107 in test [1] (500 nM); 105 in test [2] (50 nM); 122 in test [2] (500 nM); 101 in test [3] (50 nM); 112 in test [3] (500 nM).
On to `CN(Cc1cnc2nc(N)nc(N)c2n1)c1ccc(C(=O)N[C@@H](CCC(=O)O)C(=O)O)cc1` [Methotrexate], for which the cell proliferation in test [1] (50 nM) worked out at 102; in test [1] (500 nM), 37.1; in test [2] (50 nM) it was 102; in test [2] (500 nM) it was 67.8; in test [3] (50 nM) it was 99.4; in test [3] (500 nM), 29.9.
Consider `C[C@H](Nc1ncnc2nc[nH]c12)c1cc2cccc(Cl)c2c(=O)n1-c1ccccc1`, for which the cell proliferation worked out at 103 in test [1] (50 nM); 92.2 in test [1] (500 nM); 95.6 in test [2] (50 nM); 94.3 in test [2] (500 nM); 106 in test [3] (50 nM); 108 in test [3] (500 nM).
For `CN[C@@H](C)C(=O)N[C@H]1CN(C(=O)CC(C)C)CC[C@H]2CC[C@@H](C(=O)NC(c3ccccc3)c3ccccc3)N2C1=O`, the cell proliferation in test [1] (50 nM) is 106; in test [1] (500 nM) it was 111; in test [2] (50 nM), 94.6; in test [2] (500 nM), 105; in test [3] (50 nM), 94; in test [3] (500 nM), 103.
`COc1cc2ncnc(Nc3ccc(O)c(Br)c3)c2cc1OC`: the cell proliferation in test [1] (50 nM) is 106; in test [1] (500 nM), 111; in test [2] (50 nM) it was 96.2; in test [2] (500 nM) it was 105; in test [3] (50 nM), 98.3; in test [3] (500 nM) it was 101.
For the compound `C[C@@H]1C[C@H]2[C@@H]3CCC4=CC(=O)C=C[C@]4(C)[C@@]3(F)[C@@H](O)C[C@]2(C)[C@@]1(O)C(=O)CO` [Dexamethasone (DHAP)], the cell proliferation in test [1] (50 nM) worked out at 76.1; in test [1] (500 nM), 79; in test [2] (50 nM), 80.9; in test [2] (500 nM), 71.2; in test [3] (50 nM), 77.4; in test [3] (500 nM), 74.2.
As for `CN1CCC(Nc2nc(Nc3ccc(Oc4ccccc4)cc3)c3c(=O)[nH]cc(Br)c3n2)CC1`, the cell proliferation in test [1] (50 nM) amounted to 100; in test [1] (500 nM), 83.1; in test [2] (50 nM), 99.4; in test [2] (500 nM), 83.4; in test [3] (50 nM), 89.6; in test [3] (500 nM), 85.5.
